# Screening results as filed in PubChem BioAssay.
# Shown are actives, neighbours in structure and some others; about 2.3% of the full set was active somewhere.
# ANO1 activ = activates or potentiates the mouse TMEM16A chloride channel. Q8BHY3. HEK293 TMEM16A/YFP-H148Q/I152L, iodide quench fluorescence; stronger effect = lower value. B-score at 10 µM. AID 623877. hit rate 0.3% among 340,000;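 active means fluorescence-ratio B-score plate-corrected deviation score at least 3 library SD below zero, with starting fluorescence score within 5 deviations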;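 further: channel opened by trigger with iodide after compound preincubation; score built on the fluorescence ratio of max minus min over baseline; more negative score means more quench and so TMEM16A activation or potentiation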
# ANO1 block = inhibitors of mouse TMEM16A calcium-activated chloride channel; Q8BHY3; HEK293 TMEM16A/YFP iodide influx fluorescence, ionomycin; normalized B-score (activity score, 25-100; higher = stronger inhibition) at 10 µM; hit rate 1.2% among 310,000;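 active means ratio plate-corrected score three or more library SD toward inhibition, starting fluorescence score within five deviations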;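 further: score derived from kinetic fluorescence span divided by baseline fluorescence per well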
# CHT PAM = human CHT allosteric activation. B-score at 10 µM. Q9GZV3. hit rate 0.49% among 310,000. CHT-expressing cells, membrane potential dye, choline EC20; stronger effect = higher value; LV-AA mutant CHT in HEK293 cells. AID 488977;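 active means initial fluorescence not abnormally high and integrated response B-score, plate-corrected, over 3 SD above library mean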
# Target sequence (Q9GZV3 whole entry, looked up): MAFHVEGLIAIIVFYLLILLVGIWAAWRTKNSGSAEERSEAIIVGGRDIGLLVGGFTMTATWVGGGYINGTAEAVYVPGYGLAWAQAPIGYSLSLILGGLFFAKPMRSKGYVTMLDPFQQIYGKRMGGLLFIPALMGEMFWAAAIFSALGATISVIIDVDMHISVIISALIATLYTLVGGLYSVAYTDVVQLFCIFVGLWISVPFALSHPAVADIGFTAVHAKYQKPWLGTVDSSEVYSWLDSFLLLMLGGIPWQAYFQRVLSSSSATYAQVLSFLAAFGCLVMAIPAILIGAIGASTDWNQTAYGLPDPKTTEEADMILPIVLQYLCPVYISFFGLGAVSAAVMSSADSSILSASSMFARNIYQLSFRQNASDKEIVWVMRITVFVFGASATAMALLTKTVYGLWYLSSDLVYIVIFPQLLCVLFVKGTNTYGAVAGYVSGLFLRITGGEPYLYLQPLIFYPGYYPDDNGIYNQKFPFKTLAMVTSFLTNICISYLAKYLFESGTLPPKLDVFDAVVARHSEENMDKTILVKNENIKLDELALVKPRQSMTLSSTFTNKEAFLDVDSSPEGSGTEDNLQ
# CHT block = inhibitors of human choline transporter CHT | B-score at 10 µM | CHT-expressing cells, membrane potential dye, choline response; stronger effect = lower value | Q9GZV3 | hit rate 0.86% among 310,000;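 active means B-score over 3 SD under the library average, and starting fluorescence ratio not unusually high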;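 further: choline stimulus applied at its EC90 after an EC20 pre-addition; B-score computed on integrated fluorescence ratio after choline addition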
# CHT inh conf = confirmation of human choline transporter CHT inhibitors; shares compounds with CHT block; CHT-expressing cells, choline membrane potential dye; LV-to-AA substituted CHT, HEK293 cells; CHT activity remaining % of control (stronger effect = lower value), % at 10 µM; hit rate 70% among 2,400; AID 493221;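 active means choline transporter activity left, mean of duplicates at 10 µM, below buffer-only control mean minus 3 SD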;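 further: depolarization triggered by choline at its EC90 following an EC20 pre-addition; 0% = hemicholinium-3 full block and 100% = buffer-only control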
# HEK293 CHT ctr = CHT inhibitor counter-screen hit in parental HEK293 cells; membrane potential ratio readout (active if shifted either direction beyond buffer ±3SD; no single direction) at 10 µM; hit rate 4% among 2,400; membrane potential dye, choline response; active = decrease or increase beyond buffer ±3SD; shares compounds with CHT block;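 further: parental cells lack the transporter so any hit is non-specific; ratio is peak minus trough fluorescence over baseline after EC90 choline challenge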
# * marks the source's active call; other numbers are inactive results; i = inactive; x = no result shown.
SMILES,ANO1 activ,ANO1 block,CHT PAM,CHT block,CHT inh conf,HEK293 CHT ctr
CC1(C)CC2CC(C)(CN2C(=O)CCCN2C(=O)c3ccccc3C2=O)C1 (configuration not stated),i,i,i,-6.8*,48%*,i
O=C(CN1CCOCC1)N1CCN(S(=O)(=O)c2ccccc2)C1c1ccccc1 (configuration not stated),i,i,i,-6.9*,i,-9.8*
Cc1cc([N+](=O)[O-])ccc1P(=O)(O)c1ccc([N+](=O)[O-])cc1C,i,x,x,x,x,x
CCc1cc([N+](=O)[O-])cc(CC)c1N,i,i,i,-5.9*,40%*,i
CC(C)(C)OC(=O)N1CCC(c2c(C(=O)NCC3CCN(C4CCCC4)C3)cnn2-c2cccc(Cl)c2)CC1 (configuration not stated),i,i,i,i,x,x
Cc1cc(C)c(NC(=O)c2ccc(CN3CCc4ccccc4C3)cc2)c(C)c1,i,i,i,-11*,18%*,i
CCN(CC)CCNC(Cc1ccccc1)c1cccc(OC)c1 (configuration not stated),i,x,x,x,x,x
COc1ccc(Cl)cc1NC(=O)CC(=O)Nc1cc(Cl)ccc1OC,i,i,i,i,x,x
CN(C)CCCNc1ncnc2oc(-c3ccccc3)c(-c3ccccc3)c12,i,i,i,i,x,x
COc1ccc(/C=N/Nc2cc(C)nc3ccc(OC)cc23)c(OC)c1,i,100*,i,i,x,x
Cc1ccnc(SCc2cc(=O)c(OC(=O)c3ccco3)co2)n1,i,i,i,-5.8*,61%*,i
CCCCN(CC)CCCNC(=O)c1cn(CC)c2ccc(S(=O)(=O)N3CCc4ccccc4C3)cc2c1=O,i,i,i,-13*,x,x
CC1(C)CC2CC(C)(CN2S(=O)(=O)c2ccc(C(=O)Nc3cccc(S(=O)(=O)N4CCOCC4)c3)cc2)C1 (configuration not stated),i,i,i,i,x,x
CCCc1nc2oc3c(NCC4CCCO4)ncnc3c2c2c1COC(C)(C)C2 (configuration not stated),i,i,i,-8.1*,16%*,i
O=[N+]([O-])c1ccc2nc(-c3ccccc3)[nH]c2c1,i,i,i,i,x,x
CCn1c(=O)cc(OCC(=O)NCCC(C)C)c2ccccc21,i,i,i,i,x,x
C#CCNc1c(C)c(C)nc2ncnn12,i,i,i,-5*,23%*,i
CCOC(=O)c1cc(NC(=O)c2ccoc2C)cc(C(=O)OCC)c1,i,i,i,-6.1*,40%*,i
Cc1nc(SCc2nc3ccc(C(F)(F)F)cc3[nH]2)c2oc3ccccc3c2n1,i,x,x,x,x,x
O=C(O)C1OC1(c1ccccc1Cl)c1ccccc1Cl (configuration not stated),i,x,x,x,x,x
CC(C)(C)NC(=O)CN1CCCN(C(=O)c2cccc(S(=O)(=O)N3CCc4ccccc43)c2)CC1,i,x,x,x,x,x
CC(C(=O)Nc1cccnc1)c1ccc([N+](=O)[O-])cc1 (configuration not stated),i,i,i,i,x,x
CC(NC(=O)COC(=O)Cc1ccc(Cl)cc1)c1ccccc1 (configuration not stated),i,x,x,x,x,x
COc1ccc(OC(C)C(=O)NCCC2=CCCCC2)cc1 (configuration not stated),i,i,i,-5.1*,i,i
Clc1ccccc1OCc1nc(-c2ccncc2)no1,i,i,i,-6.4*,16%*,-11*
SMILES,ANO1 activ,ANO1 block,CHT PAM,CHT block,CHT inh conf,HEK293 CHT ctr
CCc1nnc(NC(=O)CSc2ncc(-c3ccccc3)n2C)s1,i,i,i,-5.5*,65%*,i
O=S1c2ccccc2Sc2ccccc21,i,x,x,x,x,x
Cc1cc(C)n(CC(C)(O)c2ccccc2)n1 (configuration not stated),i,i,i,i,x,x
CCCOc1c(OC)cccc1C1CC(=O)Nc2cc3c(cc21)OCO3 (configuration not stated),i,i,i,i,x,x
N#C/C(=N/Nc1ccc(OC(F)(F)F)cc1)C(N)=S,i,100*,i,-11*,30%*,i
Cc1ccc[n+](CC(=O)Nc2ccc([N+](=O)[O-])cc2Cl)c1,i,i,i,i,x,x
CCN(CC(=O)NCc1cccs1)S(=O)(=O)c1ccc(C(C)C)cc1,i,i,i,-5*,60%*,i
COCCn1c(SCC(=O)Nc2ccccc2C(F)(F)F)nc2ccccc2c1=O,i,i,i,-5.3*,i,i
COCCNC(=O)Cn1nc(-c2ccc(Cl)cc2)c2ccccc2c1=O,i,i,i,i,x,x
O=C1CCCCN1CC(=O)N1CCCC(Nc2ccc(F)cc2)C1 (configuration not stated),i,i,i,i,x,x
Cc1nc2ccccc2c2oc(C(=O)N3CCN(C4CCCCC4)CC3)cc12,i,i,i,i,x,x
Cc1ccc(CNC(=O)c2cccc(OCc3c(C)noc3C)c2)cc1,i,i,i,i,x,x
CCCCNC(=O)c1ccc2c(OCC)n(CCCC)nc2c1,i,i,i,-7.1*,57%*,i
CCCCN(CC)CCCNC(=O)c1cn(C)c2ccc(S(=O)(=O)N(C)C3CCCCC3)cc2c1=O,i,i,i,i,x,x
COc1ccccc1C(C)Nc1ccc(S(=O)(=O)N2CCN(C)CC2)cc1[N+](=O)[O-] (configuration not stated),i,x,x,x,x,x
O=C(c1cc(COc2ccc(F)cc2Cl)on1)N1CCC(c2ccncc2)CC1,i,25*,i,-6.5*,56%*,i
O=C(NC(=S)NCc1ccccc1Cl)c1cccs1,i,x,x,x,x,x
O=[N+]([O-])c1cc(NS(=O)(=O)c2ccc(Cl)nc2)ccc1Cl,i,i,i,-6.2*,42%*,i
N#CC(C#N)=C1SC(=Nc2ccccc2)C(=Nc2ccccc2)N1c1ccccc1,i,x,x,x,x,x
CCOc1ccc(CN(CC)C(=O)Cc2c[nH]c3ccccc23)cc1OC,i,i,i,i,x,x
CCCOc1ccc(C(CC(=O)O)NC(=O)c2sc3ccccc3c2Cl)cc1 (configuration not stated),i,i,i,-6.8*,25%*,i
Cc1ccccc1NC(=O)CN(C)S(=O)(=O)c1ccc(-c2ccc(=O)[nH]n2)s1,i,i,i,i,x,x
COC(=O)c1cc(C(=O)OC)cc(N2C(=O)CC(NNC(=O)c3ccc(C)cc3)C2=O)c1 (configuration not stated),i,i,i,-5.4*,i,i
